Records with an inconclusive call do not appear. Values without a mark were called inactive. Calls come from the whole dose curve.
Target: Nucleoprotein (Lymphocytic choriomeningitis virus (strain Armstrong)) (UniProt P09992)
Test: qHTS for Inhibitors of the Functional Ribonucleoprotein Complex (vRNP) of Lymphocytic Choriomeningitis Arenaviruses (LCMV): LCMV Primary Screen - GLuc reporter signal (AID 1347086); note: nearly all actives have a fitted effect of over 70% in size
Details: LCMV minigenome vRNP cell assay, Gaussia luciferase reporter; series mostly up to 57.5 µM; activity change, negative = inhibition: at the top concentration
% is set by controls: 0 for no effect and ±100 for the full control effect.

Nucleoprotein (Lymphocytic choriomeningitis virus (strain Armstrong)), sequence (P09992 whole entry, looked up): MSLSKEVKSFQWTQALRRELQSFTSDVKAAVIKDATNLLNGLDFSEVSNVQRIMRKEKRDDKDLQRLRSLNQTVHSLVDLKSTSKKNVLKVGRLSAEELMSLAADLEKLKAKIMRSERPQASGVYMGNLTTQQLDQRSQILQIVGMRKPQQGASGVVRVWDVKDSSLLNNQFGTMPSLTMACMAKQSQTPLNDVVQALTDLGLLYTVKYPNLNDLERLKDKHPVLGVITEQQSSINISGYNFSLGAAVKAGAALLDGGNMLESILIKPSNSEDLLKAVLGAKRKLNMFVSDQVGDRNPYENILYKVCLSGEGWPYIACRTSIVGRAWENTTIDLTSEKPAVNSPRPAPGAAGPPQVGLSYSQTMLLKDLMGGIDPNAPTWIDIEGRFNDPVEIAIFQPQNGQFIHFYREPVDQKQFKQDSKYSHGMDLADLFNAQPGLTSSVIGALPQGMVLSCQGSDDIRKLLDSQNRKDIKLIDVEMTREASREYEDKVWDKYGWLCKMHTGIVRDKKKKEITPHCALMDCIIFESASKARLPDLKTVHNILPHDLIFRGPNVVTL

Compound	activity change, negative = inhibition
COc1c2ccoc2c(OC[C@@H](O)C(C)(C)O)c2oc(=O)ccc12	36.2%
NC(=O)Nc1ccc(Cl)c(Cl)c1	32.7% [at 115 µM]
Cn1c(=O)c2nncnc2n(C)c1=O	6.52%
Cc1nc(C)c(C)nc1C	21.6% [at 115 µM]
CC(=O)OCC=C(C)C	9.39%
C/C=C(\C)C(=O)O[C@@H]([C@H](O)c1cc2ccc(=O)oc2cc1OC)C(C)(C)O	-0.373%
C=C(CC[C@@H](O)C(C)(C)O)[C@H]1CC[C@]2(C)[C@@H]1CCC1[C@@]3(C)CC[C@H](O)C(C)(C)C3CC[C@]12C (stereo partly drawn)	27.9%
C=C(C)[C@@H]1CCC2(C(=O)O)CC[C@]3(C)[C@H](CC[C@@H]4[C@@]5(C)CCC(=O)C(C)(C)[C@@H]5CC[C@]43C)[C@@H]12 (stereo partly drawn)	0.573%
C[C@]12O[C@H](C[C@@]1(O)C(=O)O)n1c3ccccc3c3c4c(c5c6ccccc6n2c5c31)CNC4=O	25.9% [at 5.82 µM]
CCNC(=O)CCCC=CC[C@@H]1[C@H](C=CC(O)CCc2ccccc2)[C@@H](O)C[C@@H]1O (stereo partly drawn)	10.9%
C=C[C@]1(C)Cc2occ(C)c2C[C@H]1C(=C)C(=O)O	4.86%
C=C(C)c1cc2c(ccc3ccc(=O)oc32)o1	17.3%
CC12C=CC(=O)C=C1CCC1C2CCC2(C)C(C(=O)CO)CCC12 (stereo not drawn)	-3.17%
COC1C(O)C(O)C(O)C(O)C1O (stereo not drawn)	11.2%
Cc1cnnc2ccccc12	-19%
CC/C=C\CCOC(=O)c1ccccc1	-2.14% [at 115 µM]
COc1cc2c(cc1OC)-c1cc3ccc4c(c3c[n+]1CC2)OCO4	-18.6%
O=CCCc1ccccc1	2.82% [at 115 µM]

From PubChem BioAssay (NCATS)
